Compound activity: PubChem, Pan Lab, Icahn School of Medicine at Mount Sinai
Shown is part of a subset that was picked to be rich in hits.
RBX1-CUL1 inh = inhibitors of human ROC1-CUL1 ubiquitin ligase activity; in vitro K48 di-Ub FRET, acceptor:donor ratio, 45 min; inhibition, % at 10 µM; 0.6% of 140,000 active; AID 1347404, 2020; in the data active means inhibition above about 25%
Target sequence (P62877 whole entry, looked up): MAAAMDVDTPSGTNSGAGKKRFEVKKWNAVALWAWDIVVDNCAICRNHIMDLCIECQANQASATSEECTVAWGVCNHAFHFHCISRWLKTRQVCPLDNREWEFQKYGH
Target sequence (Q13616 whole entry, looked up): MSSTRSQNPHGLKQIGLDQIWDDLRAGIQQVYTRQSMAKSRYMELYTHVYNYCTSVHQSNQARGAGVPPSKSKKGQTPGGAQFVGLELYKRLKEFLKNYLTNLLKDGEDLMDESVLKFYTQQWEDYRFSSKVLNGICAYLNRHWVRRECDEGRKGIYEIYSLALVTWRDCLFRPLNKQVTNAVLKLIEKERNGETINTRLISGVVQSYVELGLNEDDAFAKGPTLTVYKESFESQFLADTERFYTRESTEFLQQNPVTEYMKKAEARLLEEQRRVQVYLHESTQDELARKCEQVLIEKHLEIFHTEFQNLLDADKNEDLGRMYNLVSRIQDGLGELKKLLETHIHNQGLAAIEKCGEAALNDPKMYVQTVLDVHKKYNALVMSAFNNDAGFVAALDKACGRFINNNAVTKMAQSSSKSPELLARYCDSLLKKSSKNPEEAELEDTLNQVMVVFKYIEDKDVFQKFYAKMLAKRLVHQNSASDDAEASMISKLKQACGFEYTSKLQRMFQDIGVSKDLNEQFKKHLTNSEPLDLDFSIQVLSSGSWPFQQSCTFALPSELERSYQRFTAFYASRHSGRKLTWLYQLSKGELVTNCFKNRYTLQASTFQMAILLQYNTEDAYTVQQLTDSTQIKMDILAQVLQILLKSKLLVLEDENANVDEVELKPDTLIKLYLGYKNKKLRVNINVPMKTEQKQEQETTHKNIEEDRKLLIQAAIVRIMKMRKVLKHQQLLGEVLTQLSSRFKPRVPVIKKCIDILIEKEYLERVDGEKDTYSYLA
* = called active by the depositor.

`Cc1cc(/C=C2\C(=O)NC(=S)N(c3cccc(Cl)c3)C2=O)c(C)n1-c1cc(C(=O)O)cc(C(=O)O)c1` gave RBX1-CUL1 inh 55.4*.
For CC(N)Cc1ccccc1S(=O)c1ccccc1 (centres undefined) the results were RBX1-CUL1 inh 1.4.
For CN1CCN(C(=O)COc2ccc(F)cc2F)CC1 the results were RBX1-CUL1 inh 5.9.
O=C1C(=O)c2ccccc2-c2ccccc21 was read as RBX1-CUL1 inh 98.0*.
`CN(C)C(=O)Oc1ccn2cc[n+](C)c2c1` gave RBX1-CUL1 inh 1.3.
Screening COc1ccc(-n2cccc2C=C2C(=O)NC(=O)NC2=O)cc1 returned RBX1-CUL1 inh 13.7.
For Cc1ccc(NC(=O)NC(=N)N[N+](=O)[O-])cc1 the results were RBX1-CUL1 inh -1.9.
`CN(C)C(=O)Oc1cccc(-c2c[n+]3ccccc3n2C)c1` gave RBX1-CUL1 inh -7.9.
For CN(C)C(=O)Oc1cccc(-c2cn3cc(N)ccc3n2)c1 the results were RBX1-CUL1 inh 3.8.
Screening CSc1ccc(C(=O)C2CCCN(Cc3ccncc3)C2)cc1 (centres undefined) returned RBX1-CUL1 inh 3.3.
Screening COc1ncc([N+](=O)[O-])cc1[N+](=O)[O-] returned RBX1-CUL1 inh -4.0.
Screening Cc1ccc(N2C(=O)/C(=C\c3ccc(-c4cccc(C(=O)O)c4)o3)C(=O)NC2=S)cc1 returned RBX1-CUL1 inh 89.6*.
COC(=O)OCC12CCC(O1)C1(C)C(=O)OCC21 (centres undefined) was read as RBX1-CUL1 inh 56.0*.
Screening COCCOC(=O)C1C(=N)OC(C)=C(C(=O)c2ccccc2)C12C(=O)Nc1ccc(Br)cc12 (centres undefined) returned RBX1-CUL1 inh 6.4.
Screening CNC(=O)Oc1c(Br)cc2sc(=O)oc2c1Br returned RBX1-CUL1 inh 33.7*.
COc1cc(C=C2C(=O)NC(=S)NC2=O)ccc1OCc1ccccc1Cl was read as RBX1-CUL1 inh -3.9.
For Cc1ncc2c(c1-c1noc(C3CC=CCC3)n1)CCNC2 (centres undefined) the results were RBX1-CUL1 inh 5.3.
O=C1C(=O)c2cccc3cccc1c23 was read as RBX1-CUL1 inh 0.7.
`O=C1NC(=S)NC(=O)C1=Cc1ccc(O)c(O)c1` gave RBX1-CUL1 inh 10.4.
CCCCN1CN=C2C(C1)C(=O)N(C)C(=O)N2C (centres undefined) was read as RBX1-CUL1 inh 4.9.
For COc1cc(C=C2C(=O)NC(=S)NC2=O)ccc1OCc1ccc(F)cc1 the results were RBX1-CUL1 inh -4.5.
NC(N)=NC(N)=NCCc1c[nH]c2ccccc12 was read as RBX1-CUL1 inh 1.3.
CN1C(=O)N(C)C(=O)C(Cl)(Cl)C1=O was read as RBX1-CUL1 inh 32.7*.
Screening CC12CCCCN1CCC1=C2CCC1 (centres undefined) returned RBX1-CUL1 inh -0.2.
Screening COc1ccc(N2C(=O)/C(=C/c3cc(C)n(-c4ccc(C(=O)O)cc4C)c3C)C(=O)NC2=S)c(OC)c1 returned RBX1-CUL1 inh 36.7*.
For CC1CC(OC(=O)COc2ccccc2)(c2ccccc2)C(C)CN1C (centres undefined) the results were RBX1-CUL1 inh -5.8.
Screening COC(=O)c1ccc(-n2c(C)cc(/C=C3\C(=O)NC(=S)N(c4cccc(Cl)c4Cl)C3=O)c2C)c(C)c1 returned RBX1-CUL1 inh 31.3*.
For COc1ccc(C=C2C(=O)NC(=S)NC2=O)cc1OC(=O)c1ccccc1 the results were RBX1-CUL1 inh 0.8.
For Cc1ccc(OCCn2c(C)c(C=C3C(=O)NC(=S)NC3=O)c3ccccc32)c(C)c1 the results were RBX1-CUL1 inh 6.2.
`CCCC1=C(C(=O)OCC)C2(C(=O)Nc3ccccc32)C(C(=O)OC(C)(C)C)C(=N)O1` (centres undefined) gave RBX1-CUL1 inh 3.4.
Cc1cc(C=C2C(=O)NC(=S)NC2=O)c(C)n1-c1ccc2c(c1)OCO2 was read as RBX1-CUL1 inh 52.0*.
For O=C1OCCC12CCCCC2 the results were RBX1-CUL1 inh 2.0.
`CCOC(=O)/C(C#N)=C1/CN2CCC1CC2` gave RBX1-CUL1 inh 8.0.
`CCc1noc(COc2ccc3[nH]cc(CCN)c3c2)n1` gave RBX1-CUL1 inh 9.9.
`CN(C)C(=O)Oc1ccn2cc(-c3ccccc3)nc2c1` gave RBX1-CUL1 inh -2.3.
`Cc1cccc2cc3c(nc12)Sc1ccccc1N=C3` gave RBX1-CUL1 inh -9.0.
O=C1NC(=S)NC(=O)C1=Cc1cn(Cc2ccc(Cl)cc2Cl)c2ccccc12 was read as RBX1-CUL1 inh 0.6.
COc1ccc(/C=C/c2nc3ccccc3c(=O)n2-c2ccc(Br)cc2)cc1 was read as RBX1-CUL1 inh 1.6.
For COC(=O)c1ccccc1NP(=S)(Nc1ccccc1C(=O)OC)c1ccccc1 the results were RBX1-CUL1 inh 7.5.
`CCOC(=O)N1CCC(N2CCCC(C(=O)c3sccc3C)C2)CC1` (centres undefined) gave RBX1-CUL1 inh -7.5.
`C=CCN1C(=O)C2(C(C(=O)OC)=C(CC(=O)OC)OC(=N)C2C(=O)OCC)c2ccccc21` (centres undefined) gave RBX1-CUL1 inh 7.3.
Screening CCOc1ccc(N2C(=O)/C(=C/c3cc(C)n(-c4ccc(S(N)(=O)=O)cc4)c3C)C(=O)NC2=S)cc1 returned RBX1-CUL1 inh 27.6*.
For CCOc1ccc(OCC)c(C=C(C#N)C#N)c1 the results were RBX1-CUL1 inh -4.6.
For Cc1cc(C=C2C(=O)NC(=S)NC2=O)c(C)n1-c1cccc(C(F)(F)F)c1 the results were RBX1-CUL1 inh 26.4*.
CC1=CC(=C2C(=O)NC(=O)NC2=O)C=C(C)N1c1ccc(C(=O)O)cc1 was read as RBX1-CUL1 inh -1.2.
`CC(=O)N1CCCSC1=Nc1ccc(Cl)c(Cl)c1` gave RBX1-CUL1 inh -5.1.
For NCCc1c[nH]c2ccc(OCc3nc(-c4ccccc4)no3)cc12 the results were RBX1-CUL1 inh 7.1.
Screening CCOC(=O)C1=C(c2ccccc2)OC(=N)C(C(=O)OCC)C12C(=O)Nc1ccccc12 (centres undefined) returned RBX1-CUL1 inh -16.2.
COCCn1c(-c2ccc(C)cc2)cc(C(=O)O)c1C was read as RBX1-CUL1 inh 9.7.
`CC(=O)NCc1nc(-c2c(C)ncc3c2CCNC3)no1` gave RBX1-CUL1 inh 7.2.
CN1CCN(C(=O)COc2ccc(Br)cc2)CC1 was read as RBX1-CUL1 inh 10.7.
`C=CC1CN2CCC1CC2[C@H](c1ccnc2ccccc12)S(=O)(=O)O` (some centres undefined) gave RBX1-CUL1 inh -4.0.
`C=CCNC(=O)c1cn(Cc2ccccc2)cc(C(=O)N2CCCC(C)C2)c1=O` (centres undefined) gave RBX1-CUL1 inh -4.6.
Screening Cc1nc2c(Br)cc(Br)cc2c(=O)n1-c1nccs1 returned RBX1-CUL1 inh 9.7.
For C/C(=N\N=C(/C)c1nnn(C)n1)c1nnn(C)n1 the results were RBX1-CUL1 inh -5.8.
